Experimental data published in the supplement of paper PMC8253809.

These molecules were tested on SUDIPGXIII (diffuse intrinsic pontine glioma line) (assay: growth inhibition (% activity, log2 RLU normalised to DMSO / staurosporine); higher = more growth inhibition). Details: 33 µM.
Procedure, shortened: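 The growth-inhibition value comes from CellTiter-Glo luminescence, log2-transformed, normalised per plate to % activity between solvent and positive control wells, and taken as the median over replicates. Treatment of pHGG cell lines and H9-derived neural stem cells with approved drugs was at a single final concentration of about 33 μM, in triplicate, for 7 days at 37 °C, 5% CO2.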
`CNC(=O)c1ccc(N2C(=S)N(c3ccc(C#N)c(C(F)(F)F)c3)C(=O)C2(C)C)cc1F` showed a growth inhibition of 1.86%. `O=c1oc2cc(O)ccc2s1` gave a growth inhibition of 28.9%. Molecule `CN1CCC(=C2c3ccccc3CC(=O)c3sccc32)CC1` has a growth inhibition of 0.861%. Molecule `CC1=C(C(=O)OC(C)C)C(c2cccc([N+](=O)[O-])c2)C(C(=O)OC2CN(C(c3ccccc3)c3ccccc3)C2)=C(N)N1` (centres undefined) has a growth inhibition of 11.7%. `C[C@H]1C[C@@H]2[C@H]([C@@H](O)C[C@@]3(C)[C@H]2CC[C@]3(O)C(=O)CO)[C@@]2(C)C=CC(=O)C=C12` gave a growth inhibition of 1.59%. `C[C@@H]1CC(=O)NN=C1c1ccc(NN=C(C#N)C#N)cc1` gave a growth inhibition of 0.449%. `Cc1cnc(NC(=O)C2=C(O)c3ccccc3S(=O)(=O)N2C)s1` was tested, and the growth inhibition was -0.269%. `CCCCCCCCCCCCCCCC[N+](C)(C)CCN(Cc1ccc(OC)cc1)c1ncccn1` gave a growth inhibition of 42.9%. Molecule `CC(C)OC(=O)OCOP(=O)(CO[C@H](C)Cn1cnc2c(N)ncnc21)OCOC(=O)OC(C)C` has a growth inhibition of 1.94%. Work on `C#CCC(Cc1cnc2nc(N)nc(N)c2n1)c1ccc(C(=O)N[C@@H](CCC(=O)O)C(=O)O)cc1` (some centres undefined) yielded a growth inhibition of 13%. `CCOC(=O)CCC(=O)O[C@H]1[C@H](O[C@@H]2[C@@H](C)[C@H](O[C@H]3C[C@@](C)(OC)[C@@H](O)[C@H](C)O3)[C@@H](C)C(=O)O[C@H](CC)[C@@](C)(O)[C@H](O)[C@@H](C)C(=O)[C@H](C)C[C@@]2(C)O)O[C@H](C)C[C@@H]1N(C)C` gave a growth inhibition of 2.09%. `Nc1cc(C(Cl)=C(Cl)Cl)c(S(N)(=O)=O)cc1S(N)(=O)=O` showed a growth inhibition of 1.37%. In the case of `CCCCC(CC)CN=C(N)N=C(N)NCCCCCCNC(N)=NC(N)=NCC(CC)CCCC` (centres undefined), the growth inhibition is reported as 69.8%. For `C[N+](C)(C)CCCCCC[N+](C)(C)C`, the growth inhibition was 0.369%. `CC(C)CN(C[C@@H](O)[C@H](Cc1ccccc1)NC(=O)O[C@H]1CO[C@H]2OCC[C@H]21)S(=O)(=O)c1ccc(N)cc1` was tested, and the growth inhibition was 1.1%. Work on `NCCc1c[nH]cn1` yielded a growth inhibition of 22.9%. `c1ccc2c(CC3=NCCN3)cccc2c1` showed a growth inhibition of 1.34%. `C=CCc1cc(OC)c(O)c(C(=O)NCCO)c1` showed a growth inhibition of -0.0438%. Molecule `COc1cc2/c(=N/c3ccc(Br)cc3F)nc[nH]c2cc1OCC1CCN(C)CC1` has a growth inhibition of 0.39%. `Clc1ccc(C(Cn2ccnc2)OCc2csc3c(Cl)cccc23)c(Cl)c1` (centres undefined) gave a growth inhibition of 5.27%. With `OCCOCCN1CCN(C2=Nc3ccccc3Sc3ccccc32)CC1` the growth inhibition was 1.66%. For `CC(C)(C)c1cc(C(C)(C)C)c(NC(=O)c2c[nH]c3ccccc3c2=O)cc1O`, the growth inhibition was 2.28%. For `Nc1ccc(/N=N/c2ccccc2)c(N)n1`, the growth inhibition was 1.45%. For `CC1(C)O[C@@H]2C[C@H]3[C@@H]4CCC5=CC(=O)C=C[C@]5(C)[C@@]4(F)[C@@H](O)C[C@]3(C)[C@]2(C(=O)CO)O1`, the growth inhibition was 0.942%. `C[C@H]1c2cccc(O)c2C(=O)C2=C(O)[C@]3(O)C(=O)C(C(N)=O)=C(O)[C@@H](N(C)C)[C@@H]3[C@@H](O)[C@@H]21` showed a growth inhibition of -2.03%. Work on `CCc1cc2c(cc1CC)CC(NC[C@H](O)c1ccc(O)c3[nH]c(=O)ccc13)C2` yielded a growth inhibition of 0.665%. In the case of `COc1cc2c(cc1O)CC[C@@H]1[C@@H]2CC[C@]2(C)[C@@H](O)CC[C@@H]12`, the growth inhibition is reported as 1.78%. For `CN(CCOc1ccc(NS(C)(=O)=O)cc1)CCc1ccc(NS(C)(=O)=O)cc1`, the growth inhibition was 0.844%. `NC[C@H](O)c1ccc(O)c(O)c1` gave a growth inhibition of 1.73%. `NC(=O)C(c1ccccc1)(c1ccccc1)[C@@H]1CCN(CCc2ccc3c(c2)CCO3)C1` showed a growth inhibition of 0.646%. Molecule `O=C(O)c1ccc(-n2nc(-c3ccccc3O)nc2-c2ccccc2O)cc1` has a growth inhibition of 0.207%. Work on `CN(C/C=C/c1ccccc1)Cc1cccc2ccccc12` yielded a growth inhibition of 0.316%. With `CC(C)/N=c1\cc2n(-c3ccc(Cl)cc3)c3ccccc3nc-2cc1Nc1ccc(Cl)cc1` the growth inhibition was 5.35%. `Nc1ccc(C(=O)O)c(O)c1` gave a growth inhibition of -1.06%. For `CN1CCN(CCCN2c3ccccc3Sc3ccc(Cl)cc32)CC1`, the growth inhibition was -0.277%. `O=c1ccn([C@@H]2O[C@H](CO)[C@@H](O)[C@H]2O)c(=O)[nH]1` was tested, and the growth inhibition was -2.42%. In the case of `Oc1c(Cl)cc(Cl)c2cccnc12`, the growth inhibition is reported as 2.6%. `COC1C(O)CC(=O)OC(C)CC=CC=CC(OC2CCC(N(C)C)C(C)O2)C(C)CC(CC=O)C1OC1OC(C)C(OC2CC(C)(O)C(O)C(C)O2)C(N(C)C)C1O` (centres undefined) was tested, and the growth inhibition was 0.183%. `CC[C@H](C)C[C@H](C)CCCCCCCCC(=O)N[C@H]1C[C@@H](O)[C@@H](NCCN)NC(=O)[C@@H]2[C@@H](O)CCN2C(=O)[C@H]([C@H](O)CCN)NC(=O)[C@H]([C@H](O)[C@@H](O)c2ccc(O)cc2)NC(=O)[C@@H]2C[C@@H](O)CN2C(=O)[C@H]([C@@H](C)O)NC1=O` was tested, and the growth inhibition was 0.336%.
